The target of one test is RABGEF1. As to the kind of experiment: pooled miR-30 sensor sort-seq; sequence = guide strand. As to conditions: shRNA.
Sequence TTCTTCAATGCTTAGATCCCTT came in with a sensor-assay potency score (higher = more potent) of -0.412.

Regarding TTTCTTGCACAGGAGATCCGAT, the sensor-assay potency score (higher = more potent) is -0.404.

Turning to TTTCTTTTCTTCAAACTTGGAG, the sensor-assay potency score (higher = more potent) was -0.131.

Sequence TTGGCTTCATTCATGATCCTTT showed a sensor-assay potency score (higher = more potent) of 0.202.

Turning to TTCATTAACAGGGACACACAGC, the sensor-assay potency score (higher = more potent) is -0.293.

In turn, TTATCTTCTCGACTCTTTCTGG gave a sensor-assay potency score (higher = more potent) of -0.279.

TTCACTGTGGTAACCTTGCGGG showed a sensor-assay potency score (higher = more potent) of -0.0581.

The target of a further test is RAD18. Described as above. Particulars: shRNA.
With TTCTGTGTCTTGAAGATCGTTT, the sensor-assay potency score (higher = more potent) is 0.506.

TACTTTGACAGCAAGATTCTTT displayed a sensor-assay potency score (higher = more potent) of 0.474.

TTTGTGAACAGAACTTCTGAGG yielded a sensor-assay potency score (higher = more potent) of -0.395.

TATAAATAGAAAATCTATCTGT had a sensor-assay potency score (higher = more potent) of 0.122.

In the case of TTTCCTTCTTCTCTTCGCGTGA, the sensor-assay potency score (higher = more potent) is -0.0825.

Sequence TAGAATTTAGCATCTTTCCTTG had a sensor-assay potency score (higher = more potent) of -0.0135.

In the case of TTTATCAACAACTCTGATGTAG, the sensor-assay potency score (higher = more potent) was determined as 1.04.

In turn, TTTCATTGAGTTTACTAGCTTC came in with a sensor-assay potency score (higher = more potent) of 0.211.

As to TTTTCTTTTATCAACAACTCTG, the sensor-assay potency score (higher = more potent) is 0.0462.

Turning to TTTTGTGAACAGAACTTCTGAG, the sensor-assay potency score (higher = more potent) is 0.451.

As for TTTTCTAGCCTGATCCACCAGA, the sensor-assay potency score (higher = more potent) was -0.673.

The next test concerns the target RAD54L. Described as above. Particulars: shRNA.
TAGATATAGCAAGTCTTCTTTT had a sensor-assay potency score (higher = more potent) of -1.02.

For the sequence TCTTGTATAACTCAGTCTGAAG, the sensor-assay potency score (higher = more potent) is -1.48.

Turning to TTCATGCTGACTGCTGTCCAGA, the sensor-assay potency score (higher = more potent) is -1.19.

Sequence TTGTCTCAGAAACCTCTTGTAT showed a sensor-assay potency score (higher = more potent) of -1.26.

Consider TTAACAAAATGTACCAAGCTGA, for which the sensor-assay potency score (higher = more potent) was -0.415.

With TTGCACTCTGGACTCTGGCGTA, the sensor-assay potency score (higher = more potent) is -0.761.

As to TTGACCATCTCGCCAGACCCGG, the sensor-assay potency score (higher = more potent) was -1.03.

Sequence TTGATTGGTTAGCTGACTCAAA yielded a sensor-assay potency score (higher = more potent) of -0.506.

As to TTACAAAGCTTCTTTAGCGAGG, the sensor-assay potency score (higher = more potent) is -0.517.

For the sequence TTCTTTTGACCATCTCGCCAGA, the sensor-assay potency score (higher = more potent) was -0.96.

With TTCTTAATGGACATCGTGCCAT, the sensor-assay potency score (higher = more potent) was -0.43.

In turn, TTCTTGATGATTTTCTCCCAGA yielded a sensor-assay potency score (higher = more potent) of -0.985.

The next test addresses RAD9A. Described as above. Particulars: shRNA.
As to TTTTTCCACCGTCTTCTCCAGC, the sensor-assay potency score (higher = more potent) is -1.2.

For the sequence TCACATCTAAGACACTGCCTGG, the sensor-assay potency score (higher = more potent) is -0.534.

The sequence TCAAGTTTGCTGACTCTGCAAA came in with a sensor-assay potency score (higher = more potent) of -0.678.

TCATTGGCAAAGTCGTCCGGGT showed a sensor-assay potency score (higher = more potent) of -0.913.

With TTAATGAATCAATAGCAGCGTC, the sensor-assay potency score (higher = more potent) was -0.585.

As for TGTGCTGTGAGCCTGGAGCTGA, the sensor-assay potency score (higher = more potent) was -0.559.

TTCCTTAGGAAGGTGAGCCTGA gave a sensor-assay potency score (higher = more potent) of 0.111.

The sequence TTTACAGTGACAGCCAGCTGGG had a sensor-assay potency score (higher = more potent) of -1.03.

In turn, TTCATCAGGATCTTACAGCGCA had a sensor-assay potency score (higher = more potent) of 0.0418.

The sequence TACAGTGACAGCCAGCTGGGGC registered a sensor-assay potency score (higher = more potent) of -0.774.
Also: reference of the scale not given here.
